Results on 8 molecules are retold here after PubChem BioAssay (Tox21).

Each structure is given as a SMILES string. Where “and” joins values, the source holds several entries; their conditions need not be identical. Equal values may be shown once. Results filed as inconclusive are left out. Where a structure was tested more than once in an assay, its records may differ in their call. Calls of active or inactive are those of the source. Unless noted, the call rests on the fitted dose curve; in most records, active means well fitted curve in the direction sought with a large enough effect in the repeat runs; inconclusive means weak or mixed curves; inactive means no such curve, though single readings can be large; an effect the other way counts as inactive or inconclusive.

A short description of test [1]: A CellTox Green Cytotoxicity Assay to monitor cytotoxicity in HepG2 cells - 0 hour (AID 1224882). Further: nearly all actives have a fitted effect of over 35% in size. The procedure, abridged:
(§1)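 Measurements at 0, 8, 16, 24, 32 and 40 h of treatment captured CellTox Green fluorescence in HepG2 cells that had been co-plated with reagent and preincubated 5 h at 37 C/5% CO2.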

Test [2] is described as follows: A CellTox Green Cytotoxicity Assay to monitor cytotoxicity in HepG2 cells - 32 hour (AID 1224883). Further: nearly all actives have a fitted effect of over 50% in size. Further: potency means the concentration at half of the fitted maximal effect. In short, it runs like this:
as §1

A short description of test [3]: A CellTox Green Cytotoxicity Assay to monitor cytotoxicity in HEK293 cells - 8 hour (AID 1224884). Further: nearly all actives have a fitted effect of over 35% in size. The procedure, abridged: (§2)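 Tox21 screen in HEK293: membrane-impermeant cyanine dye fluoresces on binding dead-cell DNA; compound pinned 5 h post-seeding, plates held at 37 C, signal read repeatedly through 40 h.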
Test [4] is described as follows: qHTS RealTime-Glo MT Cell Viability Assay in HEK293 cells - 24 hour (AID 1224886). Further: nearly all actives have a fitted effect of over 50% in size. Further: potency means the concentration at half of the fitted maximal effect. The procedure, abridged:
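Nonlytic real-time viability readout: viable cells convert prosubstrate to NanoLuc substrate, giving luminescence proportional to live cell number. HEK293, 600 cells/well, compound added after 5 h, continuous culture at 37 C.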
(In general: qHTS replaces the single test concentration by a dilution series.)

Test [5] is described as follows: qHTS RealTime-Glo MT Cell Viability Assay in HEK293 cells - 8 hour (AID 1224887). Further: nearly all actives have a fitted effect of over 50% in size. Further: potency means the concentration at half of the fitted maximal effect. The procedure, abridged:
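HEK293 + NanoLuc + prosubstrate, 600 cells/well; 5 h, 37 C/5% CO2; compound 23 nL in DMSO by pintool; 37 C; luminescence read at 0, 8, 16, 24, 32 and 40 h time points.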

Test [6] is described as follows: A CellTox Green Cytotoxicity Assay to monitor cytotoxicity in HEK293 cells - 16 hour (AID 1224888). Further: nearly all actives have a fitted effect of over 35% in size. In short, it runs like this:
as §2

A short description of test [7]: qHTS assay to identify small molecule antagonists of the estrogen receptor alpha (ER-alpha) signaling pathway using the BG1 cell line in the presence of 0.1 nM 17-beta-estradiol - cell viability counter screen (AID 1259241). Further: nearly all actives have a fitted effect of over 40% in size. In short, it runs like this:
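Live-cell protease activity (CellTiter-Fluor fluorescence, 30 min) was read in the same wells after VM7Luc4E2 cells had been exposed to compounds with 0.1 nM 17beta-estradiol for 22 hr at 37C.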

Test [8] deals with Estrogen receptor (Homo sapiens) (UniProt P03372). Nature of the test: qHTS assay to identify small molecule antagonists of the estrogen receptor alpha (ER-alpha) signaling pathway using the BG1 cell line in the presence of 0.1 nM 17-beta-estradiol (AID 1259244). Further: nearly all actives have a fitted effect of over 50% in size. Further: potency means the concentration at half of the fitted maximal effect. The procedure, abridged: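 Compounds were tested against 0.1 nM (final) 17beta-estradiol in VM7Luc4E2 cells, which express full-length ER-alpha and an ERE-luciferase reporter; luminescence was recorded following 22 h exposure.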

Test [9] is described as follows: qHTS assay to identify small molecule HDAC inhibitors (AID 1259364).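 Further: wild-type HCT-116 cells with endogenous class I/II HDAC activity; top concentration of the series differs between compounds; nearly all actives have a fitted effect of over 45% in size.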 The procedure, abridged:
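Screening used wild-type human colon HCT-116 cells incubated overnight, dosed with compounds for 2 hours, and assayed with a homogeneous luminogenic HDAC I/II reagent for 30 minutes at room temperature.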

Test [10] is described as follows: qHTS assay to identify small molecule HDAC inhibitors - cell viability counter screen (AID 1259365). In short, it runs like this:
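HCT-116 (wild type), 1,500 cells/well, overnight 37C/5% CO2; compound in DMSO 2hr; CellTiter-Glo 30min RT; luminescence read.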

Test [11] is described as follows: qHTS assay to identify small molecule agonists of the sonic hedgehog signaling (Shh) pathway - cell viability counter screen (AID 1259366). Further: nearly all actives have a fitted effect of over 50% in size. Further: potency means the concentration at half of the fitted maximal effect. The procedure, abridged:
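CellTiter-Fluor fluorescence read-out, 1 hr at 37C, added after 23hr compound exposure. Cells: 3T3 Gli1-Luc, an NIH/3T3 clone with stably integrated Gli1-Luc reporter, plated 4hr before compound.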

Test [12] can be described thus: qHTS assay to identify small molecule agonists of the sonic hedgehog signaling (Shh) pathway (AID 1259368; calls by dose curve; further: nearly all actives have a fitted effect of over 15% in size; further: potency means the concentration at half of the fitted maximal effect). The procedure, abridged:
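Hedgehog pathway agonism scored by increased firefly luciferase luminescence in 3T3Gli1-Luc cells treated 24 hr at 37 C; detection used a 30 min room-temperature reagent incubation.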

Test [13] in a line: qHTS assay to identify small molecule antagonists of the sonic hedgehog signaling (Shh) pathway (AID 1259369; calls by dose curve; further: nearly all actives have a fitted effect of over 45% in size; further: potency means the concentration at half of the fitted maximal effect). In short, it runs like this:
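NIH/3T3 stable Gli1-Luc clone, 2,000 cells/well, 4hr settle; cpd + conditioned medium 24hr; Luc reagent 30min RT; luminescence.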

A short description of test [14]: qHTS RealTime-Glo MT Cell Viability Assay in HepG2 cells - 0 hour (AID 1224889). Further: nearly all actives have a fitted effect of over 50% in size. In short, it runs like this: (§3)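 Luminescence read-out: viable HepG2 cells reduce a prosubstrate to a NanoLuc substrate, giving a signal proportional to live cell number. Reads taken at 0, 8, 16, 24, 32 and 40 h of compound exposure at 37 C.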
Test [15] is described as follows: A CellTox Green Cytotoxicity Assay to monitor cytotoxicity in HepG2 cells - 8 hour (AID 1224890). Further: nearly all actives have a fitted effect of over 45% in size. Further: potency means the concentration at half of the fitted maximal effect. In short, it runs like this:
as §1

A short description of test [16]: qHTS assay to identify small molecule antagonists of the sonic hedgehog signaling (Shh) pathway - cell viability counter screen (AID 1259367). Further: nearly all actives have a fitted effect of over 55% in size. Further: potency means the concentration at half of the fitted maximal effect. In short, it runs like this:
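Cytotoxicity was assessed in parallel with Shh reporter activity by measuring live-cell protease fluorescence (CellTiter-Fluor) in NIH/3T3 cells stably carrying Gli1-Luc, treated with compound under conditioned medium stimulation for 23 hr plus 1 hr reagent incubation.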

Test [17] addresses Androgen receptor (Homo sapiens) (UniProt P10275). Nature of the test: qHTS assay to identify small molecule antagonists of the androgen receptor (AR) signaling pathway using the MDA cell line in the presence of 0.5 nM R1881 (AID 1259243). Further: nearly all actives have a fitted effect of over 50% in size. Further: potency means the concentration at half of the fitted maximal effect. The procedure, abridged:
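With R1881 held at 0.5 nM (final), compound effects on MMTV-luciferase expression in MDA-kb2 cells were scored by luminescence after a 16 hr, 37C incubation.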

Test [18] can be described thus: qHTS assay to identify small molecule antagonists of the androgen receptor (AR) signaling pathway using the MDA cell line in the presence of 0.5 nM R1881 - cell viability counter screen (AID 1259242). Further: nearly all actives have a fitted effect of over 45% in size. In short, it runs like this: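 Concentration-response screen of compounds for toxicity in MDA-kb2 reporter cells: 16 hr at 37C with 0.5 nM R1881, endpoint live-cell protease fluorescence measured in the reporter wells.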

The nature of test [19]: qHTS RealTime-Glo MT Cell Viability Assay in HepG2 cells - 16 hour (AID 1224885). Further: nearly all actives have a fitted effect of over 50% in size. The procedure, abridged:
as §3

Estrogen receptor (Homo sapiens), sequence (P03372 whole entry, looked up): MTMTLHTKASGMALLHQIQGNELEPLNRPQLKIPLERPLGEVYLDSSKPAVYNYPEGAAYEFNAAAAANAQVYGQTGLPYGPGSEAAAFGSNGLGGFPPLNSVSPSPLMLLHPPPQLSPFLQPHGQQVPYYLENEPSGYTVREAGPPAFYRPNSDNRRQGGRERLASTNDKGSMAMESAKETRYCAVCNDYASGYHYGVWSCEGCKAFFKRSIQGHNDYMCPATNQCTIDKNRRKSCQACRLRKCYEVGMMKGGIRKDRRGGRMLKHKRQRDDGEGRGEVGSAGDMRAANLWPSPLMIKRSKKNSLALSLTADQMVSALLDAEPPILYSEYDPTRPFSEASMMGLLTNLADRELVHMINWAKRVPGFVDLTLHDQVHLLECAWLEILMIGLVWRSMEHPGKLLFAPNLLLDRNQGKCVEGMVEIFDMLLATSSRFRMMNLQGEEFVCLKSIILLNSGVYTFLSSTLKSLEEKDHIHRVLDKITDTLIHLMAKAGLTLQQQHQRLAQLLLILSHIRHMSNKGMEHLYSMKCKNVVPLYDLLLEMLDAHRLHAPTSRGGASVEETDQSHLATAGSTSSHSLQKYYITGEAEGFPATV
Androgen receptor (Homo sapiens), sequence (P10275 whole entry, looked up): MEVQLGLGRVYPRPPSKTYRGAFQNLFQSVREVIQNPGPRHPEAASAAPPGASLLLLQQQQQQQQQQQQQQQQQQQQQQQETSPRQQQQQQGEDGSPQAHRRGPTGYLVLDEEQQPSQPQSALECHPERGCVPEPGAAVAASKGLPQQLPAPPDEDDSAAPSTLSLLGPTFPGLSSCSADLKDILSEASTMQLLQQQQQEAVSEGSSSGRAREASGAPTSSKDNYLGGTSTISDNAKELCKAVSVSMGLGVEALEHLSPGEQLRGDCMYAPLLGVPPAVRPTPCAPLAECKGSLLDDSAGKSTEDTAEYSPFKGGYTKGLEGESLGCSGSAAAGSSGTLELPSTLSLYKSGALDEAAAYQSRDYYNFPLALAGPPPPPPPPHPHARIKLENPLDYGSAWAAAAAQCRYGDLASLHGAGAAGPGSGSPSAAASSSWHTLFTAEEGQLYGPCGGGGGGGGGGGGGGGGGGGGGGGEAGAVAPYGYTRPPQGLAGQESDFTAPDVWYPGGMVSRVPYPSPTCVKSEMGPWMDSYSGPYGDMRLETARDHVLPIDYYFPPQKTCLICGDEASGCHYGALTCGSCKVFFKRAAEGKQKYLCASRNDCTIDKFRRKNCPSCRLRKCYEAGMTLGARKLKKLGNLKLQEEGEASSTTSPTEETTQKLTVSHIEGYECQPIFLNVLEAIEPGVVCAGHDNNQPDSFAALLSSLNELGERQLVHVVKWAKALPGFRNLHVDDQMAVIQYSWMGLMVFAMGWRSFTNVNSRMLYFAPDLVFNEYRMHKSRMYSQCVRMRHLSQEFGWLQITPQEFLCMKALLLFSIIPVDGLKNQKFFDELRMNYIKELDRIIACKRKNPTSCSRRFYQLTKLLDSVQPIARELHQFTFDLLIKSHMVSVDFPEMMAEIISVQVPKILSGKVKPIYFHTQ

For the molecule `CN(C)CCCN1c2ccccc2Sc2ccc(C(F)(F)F)cc21`, the Potency entry in test [1], in [3], in [6], in [7], in [8] and in [9] was “inactive” each time. Besides, the Potency entry in [10], in test [11] and in test [12] was “inactive” throughout. For the same molecule, the Potency in test [2] was 23.9 µM (active); in test [4], 21.3 µM (active); in test [5] it was 21.3 µM (active); in [13], 29.8 µM (active).
Consider `C[C@@]12C(=O)OC(=O)[C@]1(C)C1CCC2O1`, for which the Potency entry in test [1], in test [3], in test [6], in [14], in test [9] and in [12] was “inactive” each time. For the same molecule, the Potency was 9.52 µM (active) in test [2]; 6.74 µM (active) in test [4]; 23.9 µM (active) in [15]; 6.68 µM (active) in test [8]; 1.5 µM (active) in [11]; 3.76 µM (active) in test [16]. In addition, the Potency in test [13] was 1.68 µM (active).
Turning to `CN(C)c1ccc(N=NS(=O)(=O)O)cc1`, the Potency entry in test [1], in test [2], in test [3], in [6], in test [15] and in test [10] was “inactive” throughout. In [11], the Potency result is “inactive”. In addition, the Potency was 34.5 µM (active) in [5], 22.9 µM (active) in [17], 16.2 µM (active) in test [12] and 12.2 µM (active) in test [13].
Regarding `C=CC(=O)OCC(O)COc1ccccc1` (stereo not given), the Potency result in [1], in [2], in test [3], in [4], in test [5] and in test [6] was “inactive” throughout. In addition, the Potency entry in test [14], in test [15], in test [7], in [18], in [8] and in [16] was “inactive” each time. Moreover, the Potency entry in test [12] and in test [13] was “inactive” throughout. Besides, the Potency in test [11] was 27.3 µM (active).
For the molecule `C=CC(=O)OCCN(CC)CC`, the Potency result in [1], in test [2], in test [19], in [4], in test [5] and in test [6] was “inactive” each time. The Potency result in test [14], in test [15], in test [7], in [18], in test [17] and in [8] was “inactive” each time. For the same molecule, the Potency result in [9], in [10], in [11], in test [16], in [12] and in test [13] was “inactive” in each case.
`COc1cc(C=C2CCC/C(=C\c3ccc(O)c(OC)c3)C2=O)ccc1O`: the Potency entry in [1], in test [3], in [6], in test [9] and in test [10] was “inactive” each time. Further, the Potency in [2] is 21.3 µM (active); in test [4], 23.9 µM (active); in [5] it was 2.39 µM (active); in test [17], 9.44 µM (active); in test [16] it was 23.7 µM (active); in test [12], 26.6 µM (active).
Turning to `CCCCCCCOC(=O)c1ccc(O)cc1`, the Potency entry in test [1], in [19], in test [6], in test [14], in test [7] and in [18] was “inactive” in each case. In addition, the Potency result in [8], in test [9], in test [10], in test [11], in test [16] and in test [12] was “inactive” throughout. The Potency in [2] is 24.5 µM (active); in test [4], 24.6 µM (active) and 21.9 µM (active); in [5], 21.9 µM (active); in test [15] it was “inactive and 38.9 µM (active)”; in [13], 43.3 µM (active).
On to `CCCCCCCCCCc1ccccc1`, for which the Potency result in test [1], in test [2], in test [19], in [4], in test [5] and in test [6] was “inactive” in each case. Further, the Potency result in [14], in test [15], in [7], in test [18], in [8] and in test [9] was “inactive” throughout. In addition, the Potency result in test [10], in test [11], in [16], in test [12] and in test [13] was “inactive” in each case.
